# Unmarked numbers belong to inactive results. The rule behind the calls is not given here.
# System: Phorbol Ester
# Experiment: selectivity profiling over binding targets, CYP450 – biochemical, Ricerca HitProfilingScreen, selectivity assay for S1P3 agonist project, profiling panel (AID 540351)
# Details: Ricerca receptor/enzyme binding panel plus CYP450, at 30 µM, hits give high values
structure (smiles),measurement,value
O=C(c1cc(C2CC2)on1)N(C1CCCCC1)C1CCCCC1,inhibition,-19%
